Screens from PubChem.
SMN2 splice up: increases expression of the SMN2 splice variant; HEK293 SMN2-luciferase splicing reporter, luminescence, 30-36 h; Potency, µM (highest dose often 46.1 µM), for the others: top-dose activity change, positive = activation, hits mostly activators; hit rate 2.8% among 210,000; AID 1458; note: % of control where 0% means no effect; nearly all actives have a fitted effect of over 55% in size
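HEK293 cells carry an SMN2 minigene-luciferase reporter in which exon 7 inclusion puts luciferase in frame. Cells were seeded at 2000 cells/well, attached for 10-12 hours, then exposed to compounds for 30-36 hours at 37C before ONE-Glo luminescence.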
ELG1 DNA repair: ELG1-dependent DNA repair inhibition. HEK293T ELG1-luciferase reporter, luminescence, 16 h; DNA damage induced by 5-fluorouridine. Potency, µM (top dose mostly 46.1 µM), without a hit: top-dose activity change, negative = inhibition, actives largely listed as inhibitors. hit rate 2.3% among 330,000. AID 504467; note: % is set by controls: 0 for no effect and ±100 for the full control effect; nearly all actives have a fitted effect of over 55% in size
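Step one: seed 2,000 cells per well. Step two: pin-transfer compound or DMSO alongside 5-fluorouridine. Step three: incubate 16 hr, 37 °C, 5% CO2. Step four: add ONE-Glo, wait 30 min, read luminescence.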
Rab9 prom act: activates the Rab9 promoter. hit rate 2.8% among 320,000. Potency, µM (top dose mostly 9.22 µM), for inactives: at the top dose activation, negative = inhibition, actives largely listed as activators. AID 485297. Huh7 Rab9 promoter-luciferase reporter, luminescence, 24 h; note: % of control where 0% means no effect; nearly all actives have a fitted effect of over 60% in size
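Rab9 promoter-driven luciferase in stably transfected Huh7 cells; 1500 cells/well rested 2 h, exposed to compound in DMSO for 24 h at 37 °C, 5% CO2. Luminescence read 10 min after adding luciferase reagent at ambient temperature.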
NPC1 prom act: activators of NPC1 promoter; hit rate 2.4% among 320,000; Potency, µM (series often up to 9.22 µM), for the others: top-dose activation, hits mostly activators; Huh7 NPC1 promoter luciferase reporter, 24 h; note: % of control where 0% means no effect; nearly all actives have a fitted effect of over 60% in size
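In 1536-well qHTS, Huh7 cells harboring an NPC1 promoter–luciferase construct received compound for 24 h; activation was quantified by luminescence following luciferase reagent addition.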
ELG1 genotoxic: induces genotoxicity in HEK293T cells with luciferase-tagged ELG1. hit rate 1.3% among 330,000. Potency, µM (doses to about 46 µM), for inactives: at the top dose activity change, positive = activation, usual class: activators. HEK293T ELG1-luciferase reporter, luminescence, 16 h; note: % of control where 0% means no effect; nearly all actives have a fitted effect of over 60% in size
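16 hr compound incubation (37 °C, 5% CO2) of HEK293T cells carrying luciferase-tagged ELG1; luciferase then measured by ONE-Glo luminescence after 30 min at RT.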
FLuc counter: firefly luciferase modulation, counter-screen for miR-21 project | P08659 | purified FLuc, Km substrates, luminescence inhibition | Potency, µM (series often up to 57.5 µM), for inactives: at the top dose activity change, negative = inhibition, most hits filed as inhibitors | hit rate 6.9% among 360,000 | AID 588342;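 note: plate controls were vehicle for no effect and reference inhibitor for full effect; nearly all actives have a fitted effect of over 55% in size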
Target sequence (P08659 whole entry, looked up): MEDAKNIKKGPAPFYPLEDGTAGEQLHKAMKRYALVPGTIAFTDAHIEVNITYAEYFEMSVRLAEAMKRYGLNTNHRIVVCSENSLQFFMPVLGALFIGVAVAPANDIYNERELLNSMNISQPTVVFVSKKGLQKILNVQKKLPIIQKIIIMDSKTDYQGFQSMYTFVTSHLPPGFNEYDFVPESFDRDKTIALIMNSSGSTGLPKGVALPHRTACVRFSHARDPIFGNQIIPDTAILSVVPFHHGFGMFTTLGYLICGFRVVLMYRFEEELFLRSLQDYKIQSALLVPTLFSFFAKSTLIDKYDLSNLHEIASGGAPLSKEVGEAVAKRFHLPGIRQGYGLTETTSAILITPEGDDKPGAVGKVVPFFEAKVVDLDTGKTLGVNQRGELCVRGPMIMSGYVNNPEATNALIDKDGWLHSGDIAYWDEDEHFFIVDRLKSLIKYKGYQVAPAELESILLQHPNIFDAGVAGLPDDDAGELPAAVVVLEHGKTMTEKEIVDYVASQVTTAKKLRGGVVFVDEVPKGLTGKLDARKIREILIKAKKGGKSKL
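Biochemical qHTS of compounds, final roughly 60 µM downward over six points, against 10 nM purified firefly luciferase using Km concentrations of substrates (10 uM D-luciferin, 10 uM ATP) in Tris acetate pH 7.5 buffer; luminescence output.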
Starred values were filed as active, the others as inactive; ? = inconclusive; nt = no result shown; ! = not confirmed by another sample; [ ] = remark or other dose. A selection: hits, their analogues and other compounds. The true share with any hit is near 9.2%. Calls come from the whole dose curve; as a rule, active = well fitted curve in the direction sought with a large enough effect; inconclusive = small, poorly fitted or top-dose-only effect, or another doubt; inactive = no such curve, though single readings can be large; an effect the other way counts as inactive or inconclusive. Potency is the fitted concentration of half-maximal effect.

SMILES | SMN2 splice up | ELG1 DNA repair | Rab9 prom act | NPC1 prom act | ELG1 genotoxic | FLuc counter
CCc1ccnc(NS(=O)(=O)c2ccc3c(c2)CCO3)c1 | nt | 1.2% | -0.4% | -1.5% | 0.0% | -2.0%
O=C(OCc1ccccc1F)c1ccc2c(c1)-c1ccccc1C2=O | ? | ? | 2.24µM* | 2.24µM* | ? | ?
O=C(O)c1ccc(N[C@@H]2OC[C@@H](O)[C@@H](O)[C@@H]2O)cc1 | 10.5% | nt | nt | nt | nt | nt
COc1cc(NC(=O)c2cccs2)cc(OC)c1 | 14.7% | ? | ? | 24.1% | 10.0% | ?
CCCCc1c(O)nc2sc3cc(OC)ccc3n2c1=O | 29.0% | ? | 22.2% | 16.6% | ? | 10.7µM*
COc1cccc(C(=O)Nc2ccc(N(C)C)cc2)c1OC | 11.2µM* | ? | 1.41µM* | 2.82µM* | ? | 5.36µM*
CCCc1cc(C(=O)Nc2nccs2)cs1 | 3.98µM* | ? | 1.26µM* | 1.78µM* | 1.3µM* | 1.9µM*
NC(=O)NC(CC(=O)NCCc1ccc(S(N)(=O)=O)cc1)c1ccccc1Cl (stereo not given) | nt | -2.3% | 0.0% | -3.2% | -4.3% | -1.0%
O=C(O)NCC1CCCCC1 (tested in a mixture with another compound) | -8.2%[9.22 µM] | nt | nt | nt | nt | nt
CCCOc1ccc(Cl)cc1/C=C1/C(=O)ON=C1C | nt | ? | 2.9% | 6.1% | -1.0% | -19.8%
O=C(N/N=C/C(Br)=C\c1ccccc1)c1ccco1 | nt | ? | 3.98µM* | 2.51µM* | ? | 3.01µM*
Cc1ccc2cccc(NC(=O)COc3ccccc3[N+](=O)[O-])c2n1 | nt | nt | nt | nt | nt | 0.4%
C[C@]12CCC(=O)C=C1CCC1C2C(=O)C[C@]2(C)C1CC[C@]2(O)C(=O)CO (stereo not given in full) | 5.8% | nt | nt | nt | nt | nt
C=C(C(=O)O)C1CCC2(C)CCCC(C)(O)C2C1 (stereo not given) | nt | 1.8% | 2.7% | -8.4% | -1.2% | 0.5%
Cc1ccc(NS(=O)(=O)c2cccc(C(=O)N(C)Cc3cccs3)c2)cc1 | nt | -14.5% | -0.6% | -2.8% | -0.9% | 6.1%
Cc1ccc(/C=N/NC(=O)c2ccncc2)s1 | nt | 0.6% | 5.9% | 0.5% | 2.8% | ?
Cc1ccc(CNC(=O)CSc2cc(C)[nH]c(=O)n2)cc1 | nt | nt | nt | nt | nt | -13.5%
OCc1cn(Cc2ccc(O)c3ncccc23)cn1 | nt | nt | 5.1% | -0.5% | nt | -0.5%
Cc1ccccc1OCc1nc2ccccc2c(=O)n1/N=C/c1cn[nH]c1-c1ccc(Br)cc1 | -14.4% | 6.51µM* | -1.0% | -0.5% | -11.9% | 2.8%
COc1ccc2oc(C(=O)Nc3nccs3)c(C)c2c1 | nt | ? | 1.12µM* | 1.12µM* | 0.517µM* | 0.536µM*
O=C(CN1C(=O)NC2(CCCCC2)C1=O)Nc1ccc2c(c1)OCCCO2 | nt | ? | 3.16µM* | 3.16µM* | ? | 12µM*
Cc1cccc(-c2cc3nc(C)cc(C)n3n2)c1 | nt | ? | 0.447µM* | 0.398µM* | ? | 6.75µM*
CCCCOc1ccc(CNC(=S)N/N=C/c2ccc(OC)c(OC)c2)cc1 | 1.5% | 8.2µM* | -0.8% | 3.4% | -4.6% | ?
Cc1ccc(CS(=O)Cc2ccc(C(=O)NCc3ccc(OC(C)C)cc3)o2)cc1 (stereo not given) | nt | 7.3µM* | 0.4% | -1.8% | -9.2% | -4.5%
Cc1nc(C)c(-c2nnc(-c3ccccc3Cl)o2)cc1C(=O)NN | nt | -14.4% | -3.6% | -2.5% | -0.1% | 0.4%
SMILES | SMN2 splice up | ELG1 DNA repair | Rab9 prom act | NPC1 prom act | ELG1 genotoxic | FLuc counter
COc1ccc(/C=C/C=C2\N=C(SC)SC2=O)cc1 | nt | ? | 17.9% | 24.6% | 1.9% | 5.36µM*
O=[N+]([O-])c1ccc(O)c(C2=NNC(c3ccccc3F)C2)c1 (stereo not given) | nt | ? | 0.316µM* | 1µM* | 5.3% | 3.38µM*
CCOC(=O)N/N=C/c1c[nH]c2ccccc12 | 4.1% | ? | 8.1% | -2.4% | 7.6% | ?
COc1ccc(NC(=O)C2CCN(c3nc(C)cc(C)n3)CC2)cc1 | -1.1% | -14.2% | -9.4% | -5.0% | -1.2% | -1.8%
CC(=O)Nc1cccc(/C(C)=N/NC(=S)NC(C)C)c1 | 23.6% | ? | 29.0% | 15.5% | 3.8% | 23.9µM*
Cc1cccc(C(=O)N2CCCC(CCC(=O)N3CCN(c4ccccn4)CC3)C2)c1C (stereo not given) | nt | ? | -7.4% | -23.8% | -15.5% | -1.0%
Cc1cc(NC(=O)/C=C/c2ccccc2)no1 | ? | ? | 2.82µM* | ? | ? | 12µM*
O=C(c1cc2cc(Br)ccc2o1)N1CCOCC1 | nt | ? | ? | 12.8% | 21.0% | 21.3µM*
O=C(O)c1ccncc1.O=C(O)c1ccncc1.[NH2-].[NH2-].[Pt] | -6.8%[9.22 µM] | nt | nt | nt | nt | nt
O=C(COc1ccccc1)Nc1ccccc1C(=O)OCc1cc(=O)n2nc(C3CC3)sc2n1 | nt | nt | nt | nt | nt | 21.3µM*
Cc1cccc(-c2nc3ccccc3c(=O)[nH]2)c1 | nt | ? | 3.16µM* | 2.82µM* | ? | 10.7µM*
CCOc1ccc2nc(SCC3CC3(Cl)Cl)[nH]c2c1 (stereo not given) | nt | ? | 3.16µM* | 2.51µM* | ? | 7.57µM*
COc1ccccc1CC(=O)Nc1nc(-c2ccc(F)c(F)c2)cs1 | nt | 14.9% | 12.3% | 4.8% | -14.4% | 15.1µM*
Cc1ccc(S(=O)(=O)Nc2ccc(NC(=O)c3cccs3)cc2)cc1 | 11.2µM* | ? | -1.7% | -5.6% | -3.8% | -4.1%
COc1ccc(C(=O)N(O)c2ccccc2)cc1 | 3.3% | nt | nt | nt | nt | nt
C/C(=C\C(=O)Nc1nccs1)c1ccccc1 | ? | nt | nt | nt | nt | 9.53µM*
NC(=O)C1CCN(c2nc(-c3ccc(F)cc3)cs2)CC1 | nt | ? | 1.41µM*! | 2.24µM*! | 0.5% | 2.0%
CCOC(=O)c1c(C)[nH]c(C(=O)OCC(=O)N2CCc3ccccc32)c1C | 7.9% | 19.0% | 1.6% | 11.1% | 1.4% | 0.3%
COc1ccc(NC(=O)/C(C#N)=C\c2ccc(OCc3ccc(C(=O)O)cc3)c(OC)c2)cc1 | 27.2% | ? | -2.5% | -3.6% | ? | -18.9%
COc1ccc(NC(=O)c2cc3ccccc3cc2OC)cc1OC | nt | -5.3% | 13.4% | -1.7% | 1.5% | 26.9µM*
CC(=O)N1N=C2c3ccccc3CCC2C1c1cccs1 (stereo not given) | nt | -19.3% | -3.0% | -3.8% | -0.6% | -6.8%
O=C(NNC(=O)c1ccccc1O)c1ccco1 | ? | ? | ? | ? | ? | 19µM*
COc1ccccc1CNC(=O)Cn1cc2c(n1)-c1c(oc(C(=O)N3CCOCC3)c1C)CC2 | nt | nt | nt | nt | nt | -0.3%
CCc1ccc(NC(=O)c2cc3sc(Cl)cc3n2C)cc1 | 12.6µM* | nt | nt | nt | nt | 5.36µM*
